Measured values taken from PubChem BioAssay (EPA / NIEHS).
The source made the active and inactive calls. Rule for the calls: active = hit-call score of the fitted dose curve at least 0.9, where 1 is the maximum; inactive = score below 0.9.

What was measured:
[1] = target: CCAAT/enhancer-binding protein beta (Homo sapiens) (UniProt P17676); assay: ATG_C_EBP_CIS: Attagene CIS-FACTORIAL HepG2 Assay for human CCAAT/Enhancer Binding Protein (C/EBP) beta (AID 2282927); details: HepG2 Attagene cis-factorial transcription factor reporter; actives raise or lower the signal
CCAAT/enhancer-binding protein beta (Homo sapiens), sequence (P17676 whole entry, looked up): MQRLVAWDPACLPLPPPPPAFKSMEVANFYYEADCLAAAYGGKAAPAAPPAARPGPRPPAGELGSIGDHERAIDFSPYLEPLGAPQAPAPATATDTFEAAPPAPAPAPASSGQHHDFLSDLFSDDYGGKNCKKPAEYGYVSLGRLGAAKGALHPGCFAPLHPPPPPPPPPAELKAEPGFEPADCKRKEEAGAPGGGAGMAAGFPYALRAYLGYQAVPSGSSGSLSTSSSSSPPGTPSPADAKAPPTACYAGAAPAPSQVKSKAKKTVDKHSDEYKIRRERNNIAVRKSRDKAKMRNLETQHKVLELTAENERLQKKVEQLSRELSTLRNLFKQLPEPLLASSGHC
In short: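 Endogenous transcription factor activity in human liver HepG2 cells is inferred from induction of a CEBPB-linked reporter mRNA. Exposure lasts 24 h; activity is fitted in both directions relative to DMSO.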

[2] = ATG_CMV_CIS: Attagene CIS-FACTORIAL HepG2 Assay for human CMV (Internal Marker) (AID 2282928); details: HepG2 CMV promoter reporter, transcription factor profiling; actives raise or lower the signal;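 note: endpoint acts as a background internal control marker rather than a target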
In short: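 Reporter transcripts from transfected HepG2 cells are isolated after 24 h of chemical dosing, reverse-transcribed and amplified. Fragments labeled with 6-FAM are cut with HpaI and quantified by capillary electrophoresis; DMSO defines baseline.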

[3] = ATG_AP_1_CIS: Attagene CIS-FACTORIAL HepG2 Assay for human Activator Protein 1 (AP-1) (AID 2282931); details: HepG2 Attagene cis-factorial AP-1 reporter mRNA; actives raise or lower the signal
In short: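 Readout is reporter transcript level from endogenous transcription factor activity, quantified by RT-PCR with fluorescent primer extension and capillary electrophoresis. Transiently transfected HepG2 cells, 24 h exposure. Curves fitted both directions versus DMSO.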

[4] = ATG_AP_2_CIS: Attagene CIS-FACTORIAL HepG2 Assay for human Activator Protein 2 (AP-2) (AID 2282932); details: HepG2 AP-2 cis-reporter, Attagene transcription factor profiling; actives raise or lower the signal
In short: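 Transiently transfected HepG2 cells are exposed to chemical for 24 h. Reporter transcripts are then measured as fluorescence following RT-PCR and capillary separation, and gain- or loss-of-signal is fitted relative to DMSO.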

[5] = ATG_BRE_CIS: Attagene CIS-FACTORIAL HepG2 Assay for human Bone Morphogenetic Protein (BMP) Response Element (BRE) (AID 2282933); details: HepG2 BMP response element reporter, Attagene transcription factor profiling; actives raise or lower the signal
In short: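 Gain- or loss-of-signal was derived by bidirectional fitting against DMSO controls. The signal came from reporter mRNA, measured by RT-PCR and capillary electrophoresis, in HepG2 cells transiently carrying multiple reporter units and dosed for 24 h.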

[6] = ATG_E_Box_CIS: Attagene CIS-FACTORIAL HepG2 Assay for human Enhancer Box (E-box) (AID 2282936); details: HepG2 E-box cis-reporter transcription, actives raise or lower the signal
In short: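 Fluorescent reporter fragments separated by capillary electrophoresis gave the signal; mRNA came from HepG2 cells transfected with cis-element reporters and treated 24 h. Curves fitted bidirectionally relative to DMSO controls.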

[7] = ATG_M_61_CIS: Attagene CIS-FACTORIAL HepG2 Assay for M61 Transcription Factor (Internal Marker) (AID 2282937); details: HepG2 Attagene CIS-FACTORIAL M61 internal marker reporter; actives raise or lower the signal
In short: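 Readout is reporter mRNA by RT-PCR, fluorescent primer extension and capillary electrophoresis, with gain or loss fitted relative to DMSO. Transfected HepG2 cells carrying endogenous-TF-driven cis reporters were exposed to chemicals for 24 hours.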

[8] = ATG_EGR_CIS: Attagene CIS-FACTORIAL HepG2 Assay for human Early Growth Response 1 (EGR1) (AID 2282938); details: HepG2 Attagene CIS-FACTORIAL EGR reporter mRNA; actives raise or lower the signal
In short: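 After 24 h compound exposure, RNA from reporter-transfected HepG2 cells was reverse-transcribed, PCR-amplified, fluorescently labelled and resolved by capillary electrophoresis. EGR1 reporter transcript changes, up or down, were fitted against DMSO, reflecting endogenous transcription-factor activity.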

[9] = ATG_Ets_CIS: Attagene CIS-FACTORIAL HepG2 Assay for human Erythroblast Transformation Specific (ETS) (AID 2282941); details: HepG2 ETS cis-reporter transcription, actives raise or lower the signal
In short: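 Bidirectional fit versus DMSO of reporter mRNA signal, detected by RT-PCR and capillary electrophoresis in HepG2 cells transiently transfected with cis-element reporters and dosed 24 h.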

[10] = ATG_FoxO_CIS: Attagene CIS-FACTORIAL HepG2 Assay for human Forkhead box O (FoxO) (AID 2282943); details: HepG2 Attagene cis-reporter, FoxO element, mRNA; actives raise or lower the signal
In short: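 HepG2, transient MRTU transfection (cis element, endogenous TFs). Dose 24 h. TriZol RNA → oligo(dT) RT → PCR → 6-FAM primer extension → HpaI cut → CE. Gain/loss vs DMSO.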

[11] = ATG_GATA_CIS: Attagene CIS-FACTORIAL HepG2 Assay for human GATA Binding Protein (AID 2282944); details: HepG2 GATA cis-element reporter, Attagene multiplex mRNA; actives raise or lower the signal
In short: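 DMSO serves as negative control and baseline for bidirectional fitting of reporter mRNA changes. HepG2 cells bearing transiently transfected cis-promoter reporters were exposed 24 h; transcripts detected via RT-PCR and capillary electrophoresis.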

[12] = ATG_ISRE_CIS: Attagene CIS-FACTORIAL HepG2 Assay for human Interferon Regulatory Factor 1 (IRF1) binding to an Interferon-Stimulated Response Element (ISRE) (AID 2282948); details: HepG2 ISRE cis-reporter (Attagene), mRNA transcription readout; actives raise or lower the signal
In short: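 Uses HepG2 liver cells transfected with cis-regulated reporters and measures mRNA 24 h post-dosing through RT-PCR, primer-extension labelling and capillary electrophoresis, with DMSO as negative control.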

[13] = ATG_M_06_CIS: Attagene CIS-FACTORIAL HepG2 Assay for M06 Transcription Factor (Internal Marker) (AID 2282950); details: HepG2 Attagene CIS-FACTORIAL M06 internal marker reporter; actives raise or lower the signal
In short: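 Fluorescence-labelled RT-PCR products from cis-promoter reporter units, cut with HpaI and resolved by capillary electrophoresis, give the signal. Cells are human HepG2, dosed for 24 h. Serves as background control, fitted relative to DMSO.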

[14] = ATG_MRE_CIS: Attagene CIS-FACTORIAL HepG2 Assay for human Metal Responsive Element (MRE) (AID 2282954); details: HepG2 MRE cis-reporter transcription, Attagene multiplex; actives raise or lower the signal
In short: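 Multiplexed cis-reporter assay in human HepG2 liver cells, 24 h incubation with test chemical. Reporter transcripts measured by RT-PCR and capillary electrophoresis; values from bidirectional curve fitting versus DMSO.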

[15] = target: Paired box protein Pax-6 (Homo sapiens) (UniProt P26367); assay: ATG_Pax6_CIS: Attagene CIS-FACTORIAL HepG2 Assay for human Paired Box 6 (PAX6) (AID 2282956); details: HepG2 CIS-FACTORIAL PAX6 reporter transcription, RNA readout; actives raise or lower the signal
Paired box protein Pax-6 (Homo sapiens), sequence (P26367 whole entry, looked up): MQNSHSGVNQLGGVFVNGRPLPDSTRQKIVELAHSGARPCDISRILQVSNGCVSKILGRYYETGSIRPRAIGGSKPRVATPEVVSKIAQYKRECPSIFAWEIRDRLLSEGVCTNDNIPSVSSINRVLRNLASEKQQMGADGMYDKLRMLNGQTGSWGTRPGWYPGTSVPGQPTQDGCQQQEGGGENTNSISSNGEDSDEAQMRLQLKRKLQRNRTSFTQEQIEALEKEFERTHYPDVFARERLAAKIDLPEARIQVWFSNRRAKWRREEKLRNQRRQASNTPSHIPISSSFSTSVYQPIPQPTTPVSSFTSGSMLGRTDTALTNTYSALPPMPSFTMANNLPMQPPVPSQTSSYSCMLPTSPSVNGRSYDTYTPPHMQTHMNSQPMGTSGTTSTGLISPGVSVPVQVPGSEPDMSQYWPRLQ
In short: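 DMSO-referenced bidirectional fits of reporter mRNA fluorescence; HepG2 with transient cis-promoter MRTUs, 24 h post-dose, RT-PCR plus capillary electrophoresis detection.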

[16] = target: Transcription factor Sp1 (Homo sapiens) (UniProt P08047); assay: ATG_Sp1_CIS: Attagene CIS-FACTORIAL HepG2 Assay for human Specificity Protein 1 (Sp1) (AID 2282961); details: HepG2 Sp1 cis-reporter transcription, actives raise or lower the signal
Transcription factor Sp1 (Homo sapiens), sequence (P08047 whole entry, looked up): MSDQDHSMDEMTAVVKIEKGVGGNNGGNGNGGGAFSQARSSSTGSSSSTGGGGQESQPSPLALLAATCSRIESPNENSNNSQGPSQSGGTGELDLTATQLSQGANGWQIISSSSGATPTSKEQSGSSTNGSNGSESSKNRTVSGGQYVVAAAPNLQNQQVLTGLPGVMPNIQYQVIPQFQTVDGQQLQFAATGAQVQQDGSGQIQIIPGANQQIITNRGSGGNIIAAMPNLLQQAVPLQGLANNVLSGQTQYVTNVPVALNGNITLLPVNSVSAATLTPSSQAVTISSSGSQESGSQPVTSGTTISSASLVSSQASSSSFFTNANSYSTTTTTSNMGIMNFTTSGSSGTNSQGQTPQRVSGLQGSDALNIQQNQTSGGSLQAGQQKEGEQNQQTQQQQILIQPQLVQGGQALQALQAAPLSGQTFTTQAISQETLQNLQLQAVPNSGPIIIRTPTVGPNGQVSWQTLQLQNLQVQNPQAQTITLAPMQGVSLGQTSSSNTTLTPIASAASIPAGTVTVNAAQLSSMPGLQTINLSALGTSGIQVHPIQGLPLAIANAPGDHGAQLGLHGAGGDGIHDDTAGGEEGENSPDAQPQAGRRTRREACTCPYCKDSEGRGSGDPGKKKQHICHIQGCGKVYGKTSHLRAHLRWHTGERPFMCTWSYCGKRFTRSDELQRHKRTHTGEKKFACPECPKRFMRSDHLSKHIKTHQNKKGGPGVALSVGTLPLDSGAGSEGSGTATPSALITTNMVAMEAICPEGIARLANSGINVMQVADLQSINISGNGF
In short: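 Read-out is reporter transcript level, measured by RT-PCR and fluorescent capillary electrophoresis after 24 h chemical treatment. System: transiently transfected HepG2 cells reporting endogenous transcription factor activity; gain or loss fitted against DMSO baseline.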

[17] = ATG_SREBP_CIS: Attagene CIS-FACTORIAL HepG2 Assay for human Sterol Regulatory Element Binding (SREBP) (AID 2282962); details: HepG2 Attagene cis-factorial SREBP reporter, mRNA; actives raise or lower the signal
In short: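 In this cis-format assay, HepG2 liver cells express reporters controlled by promoter elements responsive to native transcription factors. Exposure lasts 24 h; reporter mRNA fluorescence from capillary electrophoresis gives the signal, fitted bidirectionally against DMSO.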

[18] = target: Signal transducer and activator of transcription 3 (Homo sapiens) (UniProt P40763); assay: ATG_STAT3_CIS: Attagene CIS-FACTORIAL HepG2 Assay for human Signal Transducer and Activator of Transcription 3 (STAT3) (AID 2282963); details: HepG2, Attagene cis-factorial STAT3 reporter transcription; actives raise or lower the signal
Signal transducer and activator of transcription 3 (Homo sapiens), sequence (P40763 whole entry, looked up): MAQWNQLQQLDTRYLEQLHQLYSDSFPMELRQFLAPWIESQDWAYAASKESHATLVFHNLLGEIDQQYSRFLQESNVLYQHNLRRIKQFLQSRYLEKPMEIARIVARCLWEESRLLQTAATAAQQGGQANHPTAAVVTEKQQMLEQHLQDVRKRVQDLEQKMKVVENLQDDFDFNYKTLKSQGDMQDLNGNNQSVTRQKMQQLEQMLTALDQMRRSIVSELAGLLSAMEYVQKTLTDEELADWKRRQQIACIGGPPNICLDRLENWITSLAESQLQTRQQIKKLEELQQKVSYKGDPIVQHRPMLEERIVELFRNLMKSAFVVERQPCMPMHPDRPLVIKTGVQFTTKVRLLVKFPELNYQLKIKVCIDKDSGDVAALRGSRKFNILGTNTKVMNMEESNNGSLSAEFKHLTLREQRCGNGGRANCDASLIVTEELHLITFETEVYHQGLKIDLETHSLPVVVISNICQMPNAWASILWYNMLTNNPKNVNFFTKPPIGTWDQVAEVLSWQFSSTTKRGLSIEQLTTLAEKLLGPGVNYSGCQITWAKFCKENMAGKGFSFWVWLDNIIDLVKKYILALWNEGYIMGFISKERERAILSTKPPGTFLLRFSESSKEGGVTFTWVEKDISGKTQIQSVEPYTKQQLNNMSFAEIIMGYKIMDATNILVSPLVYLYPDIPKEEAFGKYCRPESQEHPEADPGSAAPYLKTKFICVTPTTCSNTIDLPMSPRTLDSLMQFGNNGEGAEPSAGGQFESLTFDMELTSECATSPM
In short: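 Cis-factorial format: endogenous transcription factors in HepG2 drive transfected reporter units. After 24 h treatment, reporter RNA was reverse-transcribed, amplified, FAM-labelled and HpaI-digested before CE analysis; activity scored in both directions against DMSO.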

[19] = ATG_TAL_CIS: Attagene CIS-FACTORIAL HepG2 Assay for human TAL Basal Promoter (AID 2282966); details: HepG2 Attagene cis-factorial TAL promoter reporter; actives raise or lower the signal;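 note: background control endpoint measuring basal TAL promoter reporter mRNA not a specific factor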
In short: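 Transiently transfected HepG2 (cis-regulated reporter units), 24 h treatment, mRNA read by fluorescent CE after RT-PCR; bidirectional fit, DMSO baseline.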

[20] = target: X-box-binding protein 1 (Homo sapiens) (UniProt P17861); assay: ATG_Xbp1_CIS: Attagene CIS-FACTORIAL HepG2 Assay for human X-box Binding Protein 1 (XBP1) (AID 2282972); details: HepG2 XBP1 cis-element reporter, Attagene multiplex; actives raise or lower the signal
X-box-binding protein 1 (Homo sapiens), sequence (P17861 whole entry, looked up): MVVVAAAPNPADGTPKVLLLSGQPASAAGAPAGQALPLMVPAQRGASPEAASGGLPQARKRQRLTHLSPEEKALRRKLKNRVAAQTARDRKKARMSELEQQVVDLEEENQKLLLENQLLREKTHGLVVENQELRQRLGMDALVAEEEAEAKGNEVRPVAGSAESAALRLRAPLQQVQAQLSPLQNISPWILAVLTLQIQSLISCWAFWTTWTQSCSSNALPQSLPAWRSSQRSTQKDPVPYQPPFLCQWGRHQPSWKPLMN
In short: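 Changes in reporter transcript abundance, read by RT-PCR and capillary electrophoresis, reflect endogenous transcription factor activity. Transfected HepG2 cells received compound for 24 hours; DMSO defined baseline for bidirectional analysis.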

Measured: AC50

CN(C)Cc1cc(C(C)(C)C)c(O)c(C(C)(C)C)c1
inactive: [1] | [2] | [3] | [4] | [5] | [6] | [7] | [8] | [9] | [10] | [11] | [12] | [13] | [14] | [15] | [16] | [18] | [19] | [20]
active: [17] 43.1 µM

CCC(C)(CCC(C)C)C(=O)O (stereo not given)
inactive: [1] | [2] | [3] | [4] | [5] | [6] | [7] | [8] | [9] | [10] | [11] | [12] | [13] | [14] | [15] | [16] | [17] | [18] | [19] | [20]

CCCOCCC
inactive: [1] | [2] | [3] | [4] | [5] | [6] | [7] | [8] | [9] | [10] | [11] | [12] | [13] | [14] | [15] | [16] | [17] | [18] | [19] | [20]

CCCC(=O)OC/C=C(\C)CCC=C(C)C
inactive: [1] | [2] | [3] | [4] | [5] | [6] | [7] | [8] | [9] | [10] | [11] | [12] | [13] | [14] | [15] | [16] | [17] | [18] | [19] | [20]

CC(C)=CCOC(=O)c1ccccc1
inactive: [1] | [2] | [3] | [4] | [5] | [6] | [7] | [8] | [9] | [10] | [11] | [12] | [13] | [14] | [15] | [16] | [17] | [18] | [19] | [20]

CCOC(=O)CC(=O)OCC
inactive: [1] | [2] | [3] | [4] | [5] | [6] | [7] | [8] | [9] | [10] | [11] | [12] | [13] | [14] | [15] | [16] | [17] | [18] | [19] | [20]

O=C(c1ccccc1)c1ccccc1O
inactive: [1] | [2] | [3] | [4] | [5] | [6] | [7] | [8] | [9] | [10] | [11] | [13] | [14] | [15] | [16] | [17] | [19] | [20]
active: [12] 161 µM | [18] 154 µM
